PubChem BioAssay (NCATS)
Results filed as inconclusive are left out. A number with no mark means an inactive call. Activity calls are given as the source filed them. Calls come from the whole dose curve; as a rule, active = well fitted inhibition curve with a large enough effect; inconclusive = small, poorly fitted or top-dose-only effect; inactive = flat fitted curve, though single readings scatter.

test system: KB-3-1; experiment: Cytotoxic Profiling of Annotated Libraries Using Quantitative High-Throughput Screening (AID 1296008); conditions: Five cell lines viability, CellTiter-Glo ATP luminescence, 48-72 h; max response: hits give low values; note: nearly all actives have a fitted effect of over 60% in size
Summary of the method: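 Cytotoxicity was measured as CellTiter-Glo ATP luminescence, read after 10 min at room temperature. Compound treatment of the cells lasted 48 or 72 hr at 37 degrees Celsius in a qHTS format.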
% is set by controls: 0 for no effect and ±100 for the full control effect.

| Compound | max response | outcome |
| --- | --- | --- |
| C1=Cc2ccccc2C(=C2CCN(CCCCc3nn[nH]n3)CC2)c2ccccc21 | -8.87% | – |
| COc1c(CCC(=O)O)cccc1O[C@@H]1O[C@H](CO)[C@@H](O)[C@H](O)[C@H]1O | 0.734% | – |
| CC(=O)OCC(=O)[C@@]12O[C@@H]1C[C@H]1[C@@H]3CC=C4C[C@@H](O)CC[C@]4(C)[C@H]3CC[C@@]12C | – | inactive |
| O=C(O)c1cc(N(Cc2ccc(C3CCCCC3)cc2)C(=O)c2ccc(Oc3ccccc3)cc2)ccc1O | – | inactive |
| COc1ccc(CCO[C@@H]2O[C@H](CO[C@H]3OC[C@](O)(CO)[C@H]3O)[C@@H](OC(=O)/C=C/c3ccc(O)c(O)c3)[C@H](O[C@@H]3O[C@@H](C)[C@H](O)[C@@H](O)[C@H]3O)[C@H]2O)cc1OC | 2.16% | – |
| COc1ccc(S(=O)(=O)Nc2cc(Cl)cc(Cl)c2OC)cc1N1CCNCC1 | -5.04% | – |
| COC(=O)c1ccc2c(c1)[nH]c1ncnc(NCCCN3CCCCC3)c12 | -20.2% | – |
| CN1CCN(C2=Nc3ccccc3Nc3ccc(OS(=O)(=O)C(F)(F)F)cc32)CC1 | -4.68% | – |
| CC[C@H](C)/C=C(C)/C=C/C1=CC2=CC(=O)[C@]3(C)OC(=O)[C@@H](C(C)=O)[C@@H]3C2=CO1 | 4.01% | – |
| CN1CC[C@@H](c2c(O)cc(O)c3c(=O)cc(-c4ccc(C(F)(F)F)cc4Cl)oc23)[C@@H]1CO | 5.55% | – |
| CC(=O)O[C@@H]1CC[C@@]2(C)C(CC[C@]3(C)C2[C@H](O)C=C2[C@H]4[C@@H](C)[C@H](C)CC[C@]4(C)CC[C@]23C)[C@@]1(C)C(=O)O (stereo partly specified) | – | inactive |
